Nrf2 inh: Nrf2 qHTS screen for inhibitors | actives 2.1% (n = 360,000) | A549 ARE-Fluc reporter, luciferase luminescence, 18-24 h | Potency, µM (series often up to 46 µM), for the others: at the top dose activity change, negative = inhibition, most hits filed as inhibitors; note: % is set by controls: 0 for no effect and ±100 for the full control effect; nearly all actives have a fitted effect of over 60% in size
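Quantitative HTS in A549 cells stably bearing an antioxidant response element-firefly luciferase construct. Inhibition of Nrf2-driven transcription was scored by luminescence after 18-24 h of compound exposure at 37 °C.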
Nrf2 activator: qHTS of Nrf2 Activators; AID 624171, 2012; actives 0.31% (n = 410,000); Potency, µM (doses to about 46.1 µM), inactives show at the highest dose activation, most hits filed as activators; AREc32 ARE-luciferase reporter (MCF7-derived line), luminescence, 24 h; note: % of control where 0% means no effect; nearly all actives have a fitted effect of over 65% in size
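AREc32 cells carrying an ARE-driven firefly luciferase, 1000 cells/well in OPTI-MEM with 5% FBS, dosed after overnight attachment and incubated 24 hr at 37 deg C. Steady-Glo luminescence read after 30 min at RT.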
A549 tox-1: Nrf2 qHTS screen for inhibitors: counterscreen for cytotoxicity | Potency, µM (titrated, usually from 46 µM), without a hit: at the highest dose activity change, negative = cytotoxicity, most hits filed as inhibitors | A549 ARE-Fluc cells, CellTiter-Fluor viability, 18-24 h | actives 0.16% (n = 390,000); note: % is set by controls: 0 for no effect and ±100 for the full control effect
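Cytotoxicity counterscreen: CellTiter-Fluor fluorescence was measured in A549 ARE_Fluc cells after 18-24 h of compound exposure in a concentration series. The subsequent BugLite luminescent read reports ARE-luciferase activity.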
ELG1 repair inh: qHTS screen for small molecules that inhibit ELG1-dependent DNA repair in human embryonic kidney (HEK293T) cells expressing luciferase-tagged ELG1; HEK293T ELG1-luciferase reporter, luminescence, 16 h; DNA damage induced by 5-fluorouridine; Potency, µM (doses to about 46.1 µM), for inactives: at the highest dose activity change, negative = inhibition, hits mostly inhibitors; actives 2.3% (n = 330,000); note: % is set by controls: 0 for no effect and ±100 for the full control effect; nearly all actives have a fitted effect of over 55% in size
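5-Fluorouridine DNA damage + compound/DMSO, 2,000 cells/well, 16 h, 37 °C/5% CO2. ONE-Glo, 30 min RT, luminescence. Readout = decrease in reporter signal.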
FLuc counter 3: Nrf2 qHTS screen for inhibitors: Purified Fluc Biochemical Counterscreen for Hit Validation; Potency, µM (doses to about 57.5 µM), for the others: at the highest dose activity change, negative = inhibition, hits mostly inhibitors; purified firefly luciferase, luminescence inhibition; actives 4% (n = 1,400); AID 720522, 2013; shares compounds with Nrf2 inh; note: % is set by controls: 0 for no effect and ±100 for the full control effect; nearly all actives have a fitted effect of over 65% in size
Target sequence (P08659 whole entry, looked up): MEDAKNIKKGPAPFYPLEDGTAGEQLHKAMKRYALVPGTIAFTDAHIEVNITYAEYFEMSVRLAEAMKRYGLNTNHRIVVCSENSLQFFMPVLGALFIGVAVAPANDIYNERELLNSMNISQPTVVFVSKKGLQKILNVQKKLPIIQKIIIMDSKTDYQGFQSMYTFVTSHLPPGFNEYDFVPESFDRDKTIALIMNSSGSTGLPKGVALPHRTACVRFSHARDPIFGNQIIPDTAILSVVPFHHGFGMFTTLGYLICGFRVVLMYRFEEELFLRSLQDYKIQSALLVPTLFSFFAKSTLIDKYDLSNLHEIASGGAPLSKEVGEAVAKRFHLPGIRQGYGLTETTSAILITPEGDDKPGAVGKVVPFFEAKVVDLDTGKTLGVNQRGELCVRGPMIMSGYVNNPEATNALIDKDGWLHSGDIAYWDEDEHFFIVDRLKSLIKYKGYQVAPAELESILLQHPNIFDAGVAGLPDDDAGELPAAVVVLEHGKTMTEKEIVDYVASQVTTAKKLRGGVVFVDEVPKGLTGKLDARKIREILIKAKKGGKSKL
A549 tox-2: Nrf2 qHTS screen for inhibitors: A549 ARE-Fluc Cytotoxicity Counterscreen for Hit Validation; shares compounds with Nrf2 inh; A549 ARE-Fluc cells, cytotoxicity counterscreen; Potency, µM (series often up to 46.1 µM), for inactives: at the highest dose activity change, negative = cytotoxicity, actives largely listed as inhibitors; actives 2% (n = 1,400);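 note: cells exposed to compounds for 18 to 24 hours; % is set by controls: 0 for no effect and ±100 for the full control effect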
ARE-Fluc inh: Nrf2 qHTS screen for inhibitors: Nrf2 A549 ARE-Fluc Confirmation Assay for Hit Validation. shares compounds with Nrf2 inh. A549 ARE-firefly luciferase reporter, luminescence. Potency, µM (titrated, usually from 46.1 µM), without a hit: at the highest dose activity change, negative = inhibition, most hits filed as inhibitors. actives 74% (n = 1,400). AID 720524, 2013; note: % is set by controls: 0 for no effect and ±100 for the full control effect; nearly all actives have a fitted effect of over 65% in size
* hit, by the source's call; ? = inconclusive; · = no result shown; [ ] = another dose, or the depositor's remark. An excerpt weighted towards active compounds, which were near 3.7% of everything screened. Calls come from the whole dose curve; as a rule, active = well fitted curve in the direction sought with a large enough effect; inconclusive = small, poorly fitted or top-dose-only effect, or another doubt; inactive = no such curve, though single readings can be large; an effect the other way counts as inactive or inconclusive. Potency is the fitted concentration of half-maximal effect.

SMILES	Nrf2 inh	Nrf2 activator	A549 tox-1	ELG1 repair inh	FLuc counter 3	A549 tox-2	ARE-Fluc inh
COc1cccc(N2CCN(C(=O)c3ccc(CS(=O)c4ccc(C)cc4)o3)CC2)c1 (configuration not stated)	?	0.3%	-13.6%	9.6%	·	·	·
Cc1cccc(C)c1NC(=O)CN1C(=O)C2CC=CCC2C1=O (configuration not stated)	-4.7%	-1.4%	-1.1%	8.3%	·	·	·
O=C(/C=C/c1ccccc1)NC(NC(=S)Nc1ccc(Cl)cc1)C(Cl)(Cl)Cl (configuration not stated)	6.51µM*	3.3%	?	-16.0%	?	?	5.17µM*
O=c1c2cnn(-c3ccccc3)c2nc(-c2ccco2)n1-c1ccccc1	9.2µM*	2.7%	-21.3%	6.31µM*	-21.7%	-12.3%	18.4µM*
N#Cc1ccccc1NC(=O)c1ccccc1OCC(=O)Nc1ccc2c(c1)oc1ccccc12	?	3.3%	2.7%	·	·	·	·
O=NNc1nc2ccccc2n1Cc1ccccc1	6.51µM*	0.2%	?	?	-20.0%	-24.2%	6.51µM*
C=C(Cl)COc1cc(C)cc2oc(=O)cc(CC)c12	9.5%	0.1%	18.6%	9.6%	·	·	·
CCCC(=O)O[C@]1(C(=O)CO)CC[C@H]2[C@@H]3CCC4=CC(=O)CC[C@]4(C)[C@H]3[C@@H](O)C[C@@]21C	0.0231µM*	-0.7%	-3.4%	26.2%	1.1%	-8.0%	0.0146µM*
O=C(Cc1n[nH]c(=O)c2ccccc12)Nc1cccc(S(=O)(=O)N2CCCCCC2)c1	9.2µM*	3.5%	-13.6%	?	-2.1%	-7.1%	9.2µM*
COc1cc(NC(=O)c2ccc(-c3nc(COc4ccccc4)c(C)o3)cc2)cc(OC)c1	5.17µM*	0.6%	-0.1%	·	-12.3%	-6.6%	8.2µM*
COc1cc2ccnc(Cc3cccc(OC)c3OC)c2cc1OC	3.66µM*	3.1%	-1.0%	-17.8%	2.6%	-3.0%	16.4µM*
Cc1cc(Nc2ccccc2C(=O)O)n(-c2ccc([N+](=O)[O-])cc2)n1	6.51µM*	-0.3%	?	-20.8%	-13.9%	-4.5%	?
CCC(C)(C)c1ccc(OCCCC[n+]2cccc(C)c2)c(C(C)(C)CC)c1	8.2µM*	-2.0%	?	7.3µM*	-5.5%	?	6.51µM*
COc1cc(NCCCC(C)N)c2ncccc2c1 (configuration not stated)	5.8µM*	-4.3%	?	?	-4.0%	-23.3%	?
CN(C)S(=O)(=O)c1ccc(C(=O)Nc2ccc3nc(N4CCOCC4)sc3c2)cc1	12.6%	2.3%	1.4%	14.2%	·	·	·
Clc1ccc(-c2noc(CSc3nnc(-c4ccncc4)n3-c3ccccc3)n2)cc1	2.31µM*	3.3%	?	16.4µM*	-9.3%	-9.0%	13µM*
CCn1cc([N+](=O)[O-])c(C(=O)Nc2nc(-c3ccc(C)cc3)c(C)s2)n1	-10.8%	?	-2.1%	?	·	·	·
CCC[C@H]1NC(=O)[C@H](C)N(C)C(=O)C(C)(C)C(=O)C(C)NC(=O)[C@H](Cc2ccc(OC)cc2)N(C)C(=O)[C@H](C(C)C)N(C)C(=O)CNC(=O)[C@H](CC(C)C)N(C)C(=O)CNC(=O)[C@H]([C@@H](C)CC)OC(=O)[C@H]1C (some centres not stated)	1.03µM*	-1.5%	1.46µM*	?	3.0%	?	1.84µM*
Cc1cc(Cl)c(S(=O)(=O)N2CCCC2)cc1OCC(N)=O	?	-0.4%	-3.0%	11.7%	·	·	·
c1ccc2c(N3CCCCC3)ncnc2c1	?	-1.1%	-24.1%	?	·	·	·
O=C(Nc1nc(-c2ccc3ccccc3c2)cs1)C1CCN(S(=O)(=O)c2cccs2)CC1	5.17µM*	0.3%	-9.9%	-5.6%	1.0%	-1.0%	?
CCN(C(=O)CSc1nc2scc(-c3ccccc3)c2c(=O)n1N)C1CCS(=O)(=O)C1 (configuration not stated)	11.9%	2.6%	1.9%	·	·	·	·
CCCCCn1ccc(=N)cc1	0.92µM*	-0.4%	?	?	3.6%	-11.6%	1.64µM*
O=S(=O)(NCc1ccncc1)c1ccc(Br)s1	1.46µM*	-0.2%	-23.8%	?	-0.6%	-4.4%	1.46µM*
COc1ccc(-c2csc(NC(=O)c3ccccc3NS(=O)(=O)c3ccc(F)c(F)c3)n2)cc1	2.91µM*	14.1%	?	?	?	?	4.11µM*
SMILES	Nrf2 inh	Nrf2 activator	A549 tox-1	ELG1 repair inh	FLuc counter 3	A549 tox-2	ARE-Fluc inh
O=C(CCCc1nc(-c2ccc(Cl)cc2)no1)NC1CCCCC1	3.66µM*	0.2%	-15.0%	?	0.2%	-1.0%	·
Cc1cc(C)nc(SCCC(=O)Nc2cccc3ccccc23)n1	-23.4%	0.3%	-9.7%	-17.3%	·	·	·
CC(=O)OCC(=O)[C@@]1(O)CC[C@H]2[C@@H]3CCC4=CC(=O)CC[C@]4(C)[C@H]3[C@@H](O)C[C@@]21C	0.0411µM*	-0.8%	-8.8%	8.2%	2.1%	-1.7%	0.0731µM*
NS(=O)(=O)c1ccc(CCNC(=O)c2ccc(Cl)s2)cc1	-45.2%	0.0%	0.4%	-2.0%	·	·	·
Cc1ccnc(SCC(=O)Nc2sc3c(c2C#N)CCCC3)n1	9.2µM*	3.7%	-20.8%	-15.5%	-4.0%	-20.0%	·
COc1ccc2ccc3cccc[n+]3c2c1	4.61µM*	4.0%	-11.8%	·	-2.0%	-13.9%	23.1µM*
CCOc1ccc(-c2noc(CSc3nnc(-c4ccccc4)n3-c3ccccc3)n2)cc1	?	-0.9%	-10.1%	·	·	·	·
COc1ccc(OC)c(/C=C/c2ccc3ccccc3[n+]2C)c1	·	·	·	·	-2.1%	-33.2%	7.31µM*
CCCCCN1C(C(=O)c2ccccc2)=C(NC(=O)c2ccc(OC)cc2)c2ccccc2S1(=O)=O	-2.4%	-1.0%	-14.9%	·	·	·	·
